# Measurements: the supplement of paper PMC10646978
# ± gives the standard deviation.
# Assays:
# Details in all cases: modulator concentration 10 µM
# [1] = tested on: RAW-Dual (murine macrophage reporter line); experiment: NF-kB reporter (SEAP) activity fold change vs agonist alone; higher = enhanced NF-kB activity
# Outline: (§1)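 Overnight stimulation with a PRR agonist followed pre-incubation for 1 hour at 37 °C with compound at 10 μM final. This was done in RAW-Dual murine macrophage reporter cells seeded at 50 000 per well in 384-well plates. NF-κB (SEAP, QUANTI-Blue absorbance at 620 nm) and IRF (Lucia luciferase, QUANTI-Luc luminescence) were read from the supernatant. Each reporter's fold change relative to the mean agonist-only control on the same plate was averaged over replicate plates.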
# [2] = tested on: RAW-Dual (murine macrophage reporter line); experiment: IRF reporter (Lucia luciferase) activity fold change vs agonist alone; higher = enhanced IRF activity
# Outline: as §1
# [3] = tested on: RAW-Dual (murine macrophage reporter line); experiment: viability score (confluency relative to resting cells, overnight) (fraction); higher = more viable, active = viable (0.7 or more)
# Outline: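 RAW-Dual macrophages in 384-well plates were treated overnight with compound at 10 μM final. IncuCyte imaging recorded confluency, and IncuCyte software built two confluency masks across every imaged well. The viability score expresses confluency relative to resting cells and was judged against a cutoff, which a compound met only if both masks exceeded 70% of resting cells.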
# [4] = agonist: CpG ODN 1826 0.5 ug/mL
SMILES,"NF-kB reporter [1, 4]",NF-kB reporter ([1]; agonist: LPS 0.1 ug/mL),NF-kB reporter ([1]; agonist: MPLA […]),IRF reporter ([2]; agonist: 3'3'-cGAMP 10 ug/mL),IRF reporter ([2]; agonist: LPS 0.1 ug/mL),IRF reporter ([2]; agonist: MPLA […]),viability score [3]
Br.O=S(=O)(c1ccc(-c2csc(Nc3ccc(Br)cc3)n2)cc1)N1CCOCC1,0.967 ± 0.084,1.08 ± 0.091,1.1 ± 0.046,0.951 ± 0.17,1.14 ± 0.049,0.903 ± 0.059,0.999 (active)
Nc1ccn(C[C@@H](CO)OCP(=O)(O)O)c(=O)n1,1 ± 0.25,0.97 ± 0.057,0.961 ± 0.064,0.906 ± 0.03,1.3 ± 0.14,1.14 ± 0.16,1.01 (active)
Fc1ccc(CN2CCc3c([nH]c4ccccc34)C2)cc1,0.756 ± 0.07,0.707 ± 0.059,1.4 ± 0.12,0.64 ± 0.039,0.974 ± 0.091,2.77 ± 0.34,0.126 (inactive)
CCC(C)(C)C(=O)Nc1ccc(C(C)=O)cc1,0.962 ± 0.076,1.03 ± 0.068,0.953 ± 0.045,0.909 ± 0.13,1.02 ± 0.14,1.11 ± 0.22,1 (active)
Cc1cnc2c(c1N1CCC(Cc3ccccc3)CC1)c(=O)n(C)c(=O)n2C,0.97 ± 0.06,1.08 ± 0.084,0.996 ± 0.051,1.06 ± 0.044,1.01 ± 0.088,1.07 ± 0.26,0.999 (active)
Cc1cc(Cl)ccc1NC(=O)c1ccc(CN2CCN(c3ccccc3)CC2)cc1,0.684 ± 0.053,0.999 ± 0.07,0.978 ± 0.085,0.803 ± 0.037,1.07 ± 0.069,1.2 ± 0.11,1.02 (active)
CC(=NN1CCN(Cc2cccc3ccccc23)CC1)c1ccc(O)cc1,0.841 ± 0.062,0.886 ± 0.079,0.988 ± 0.026,0.849 ± 0.031,0.946 ± 0.1,0.963 ± 0.14,0.996 (active)
CC12CC3CC(C1)CC(CC(=O)O)(C3)C2,1.02 ± 0.18,1.04 ± 0.12,0.994 ± 0.17,0.907 ± 0.029,1.09 ± 0.11,1.3 ± 0.3,0.526 (inactive)
Cc1ccc(-c2cc(NC(=O)c3ccc([N+](=O)[O-])cc3)[nH]n2)cc1,1.43 ± 0.11,1.04 ± 0.059,1 ± 0.061,0.869 ± 0.066,1.78 ± 0.3,1.82 ± 0.13,0.971 (active)
O=C(NCC1CCCN1c1nccs1)C1CC1 (stereo not given),0.946 ± 0.045,1.02 ± 0.12,1.13 ± 0.084,0.973 ± 0.07,1.03 ± 0.23,1.18 ± 0.54,0.99 (active)
Cc1cccc(NC(=O)C(=Cc2ccco2)NC(=O)c2ccccc2I)c1,1.06 ± 0.087,1.06 ± 0.081,1.01 ± 0.072,0.953 ± 0.076,1.15 ± 0.099,1.11 ± 0.15,1.01 (active)
CC(C)c1ccc(NC(=O)C2CCCCC2C(=O)O)cc1 (stereo not given),1.19 ± 0.074,1.06 ± 0.07,0.994 ± 0.071,0.93 ± 0.031,1.51 ± 0.1,1.24 ± 0.12,0.996 (active)
CCCc1nn(C)c2c(=O)[nH]c(-c3cc(S(=O)(=O)N4CCN(C)CC4)ccc3OCC)nc12,0.951 ± 0.23,1.03 ± 0.07,1 ± 0.068,0.928 ± 0.036,1.25 ± 0.16,1.37 ± 0.22,0.986 (active)
COc1ccccc1C(=O)Nc1ccc(-c2nc3cc(C)ccc3o2)cc1,0.794 ± 0.063,0.996 ± 0.051,1.12 ± 0.11,0.803 ± 0.039,1.55 ± 0.11,1.62 ± 0.14,0.975 (active)
NC(=O)c1ncn(C2OC(CO)C(O)C2O)c1O (stereo not given),0.931 ± 0.076,0.895 ± 0.088,0.917 ± 0.1,1.04 ± 0.037,1.32 ± 0.16,1.46 ± 0.2,1.01 (active)
